The values below come from PubChem BioAssay (NCI).

The structures appear in SMILES notation. Compounds without any hit were thinned out: in the full panel of roughly 83,000, 20% have a hit.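 Negative percent growth values reflect cell death: -40 means 40% of the cells present at the start died, and -100 means all died.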 A number with no mark means an inactive call. The source made the active and inactive calls. The calls were made as follows: active = growth percent below 10; inactive = the rest.

What all share (assay): NCI-60 one-dose screen, 48 h (100 = growth as untreated, 0 = no growth, -100 = all killed)
What all share (conditions): 10 µM unless noted

Experiment [1] has as its system DU-145 prostate.
Experiment [2] deals with K-562 leukemia.
The test system of experiment [3] is MALME-3M melanoma.
Experiment [4] has as its system MDA-MB-231 breast.
For experiment [5], the system named is RXF 393 renal.
The test system of experiment [6] is SF-268 CNS.
Experiment [7] deals with SF-295 CNS.
Experiment [8] concerns SF-539 CNS.
For experiment [9], the system named is UACC-257 melanoma.
Experiment [10] relates to M14 melanoma.
Experiment [11] deals with HCT-15 colon.
For experiment [12], the system named is HT29 colon.
Experiment [13] relates to SNB-75 CNS.
The subject of experiment [14] is SNB-19 CNS.
Experiment [15] concerns U251 CNS.
The subject of experiment [16] is PC-3 prostate.
The test system of experiment [17] is SK-MEL-5 melanoma.
The subject of experiment [18] is UACC-62 melanoma.
Experiment [19] deals with SK-MEL-28 melanoma.
Experiment [20] relates to LOX IMVI melanoma.

As to `N#Cc1c(Nc2cccc(Cl)c2)sc(C(=O)c2cc3cc(Cl)ccc3o2)c1N`, the growth in experiment [1] is 30.6%; in [2] it was 51.9%; in [3], 101%; in [4], 75.6%; in [5], 105%; in experiment [6] it was 67.7%. The growth is 123% in [7]; 84% in [8]; 102% in experiment [9]; 105% in experiment [10]; 72.6% in experiment [11]; 80.5% in [12]. Moreover, the growth in [13] is 101%; in experiment [14], 97.5%; in experiment [15] it was 62.6%; in [16], 62.8%; in experiment [17], 73.4%; in experiment [18], 78.6%. In addition, in experiment [19], the growth was 94.3%.
As for `COc1ccc(-c2conc2-c2ccccc2)cc1`, the growth is 11.5% in [1]; 13.3% in experiment [2]; 56.2% in experiment [3]; 11.6% in [4]; -21.8% (active) in [5]; 44.6% in experiment [6]. The growth in experiment [7] is 16.3%; in experiment [8], -23.4% (active); in experiment [9], 71.5%; in experiment [10], 6.54% (active); in experiment [11], 17.9%; in [12], 53.1%. For the same molecule, the growth in [13] is -12.4% (active); in [14], 30.1%; in experiment [15], 20.9%; in [16], 20%; in experiment [17], 22.4%; in experiment [18], 17.8%. Moreover, the results for the growth in experiment [20] and in experiment [19] were 38.8% and 55.3%, respectively.
For `CCCCCCCCCCCCCCCCCCOc1ccccc1CC(=O)OCC[N+](CC)(CC)CC`, the growth in experiment [1] is 33.9%; in [2], 6.67% (active); in experiment [3], -8.97% (active); in [4], -17.3% (active); in experiment [5], -16.9% (active); in experiment [6], 23.8%. Also, the growth was 27.9% in [7]; 18.5% in [8]; 48.1% in experiment [9]; 26.8% in [10]; 80.9% in experiment [11]; 13.1% in experiment [12]. Further, the growth in experiment [13] was 22.5%; in experiment [14] it was 11.4%; in experiment [15], 14.4%; in experiment [16] it was 18.3%; in experiment [18], 21.4%; in [20], -57.6% (active). Moreover, the growth in [19] was 31.5%.
With `CCC12CCC[N+]3([O-])CCC4(C(=Nc5ccccc54)C(O)(C(=O)OC)C1)C23` (stereo not drawn), the growth in experiment [1] was 103%; in experiment [2], 109%; in experiment [3] it was 104%; in experiment [4], 103%; in [5] it was 113%; in experiment [6], 96.2%. In addition, the growth in [7] is 102%; in [8], 103%; in [9], 115%; in [10], 96.7%; in experiment [11] it was 108%; in experiment [12], 98.3%. In addition, the growth in [13] was 92.7%; in [14], 102%; in [15] it was 108%; in experiment [16] it was 87.8%; in experiment [18], 103%; in [20], 100%. Further, the growth in experiment [19] is 94.5%.
Regarding `COc1ccc(-c2nc3sc(-c4ccccc4)cn3n2)cc1`, the growth was 83.5% in experiment [1]; 23.8% in experiment [2]; 67.6% in [3]; 47% in experiment [4]; 75.3% in [5]; 71.8% in [6]. Besides, the growth is 61.8% in [7]; 75.2% in experiment [8]; 71.8% in experiment [9]; 28.4% in experiment [10]; 30.4% in experiment [11]; 29.6% in experiment [12]. In addition, the growth in experiment [13] was 65.2%; in experiment [14], 65.9%; in [15] it was 78.8%; in experiment [16] it was 66.5%; in experiment [18], 57.2%; in [20], 54.4%. Further, the growth in experiment [19] was 67.6%.
As to `O=C(Nc1nc2ccc(F)cc2s1)c1cccnc1Nc1ccc(Cl)cc1Cl`, the growth in experiment [1] is 30%; in [2], 4.08% (active); in [3], -15.9% (active); in experiment [4], 34.5%; in [5] it was 44.4%; in [6] it was 28.9%. Further, the growth was 4.3% (active) in [7]; 43.1% in experiment [8]; 28.1% in [9]; 37% in experiment [10]; 16.9% in experiment [11]; 7.92% (active) in [12]. Also, the growth is 34.7% in experiment [13]; 20.2% in [14]; 15.8% in [15]; 3.63% (active) in [16]; 20.1% in experiment [18]; 32.5% in experiment [20]. The growth in experiment [19] is 37.8%.
On to `N[C@@H](Cc1ccccc1)[C@@H](O)C(=O)NCc1ccc(F)cc1`, for which the growth in experiment [1] is 110%; in [2], 97%; in experiment [3] it was 107%; in experiment [4], 100%; in experiment [5] it was 118%; in experiment [6] it was 95.7%. Besides, the growth in [7] was 95.5%; in experiment [8], 105%; in experiment [9], 107%; in [10] it was 101%; in [11], 103%; in experiment [12] it was 110%. The growth was 90.1% in experiment [13]; 97.6% in experiment [14]; 104% in [15]; 106% in experiment [16]; 102% in [17]; 94.5% in experiment [18]. Further, the growth in experiment [19] was 108%.
For the molecule `CCOC(=O)/C(C#N)=C\Nc1ccc2ncnc(Nc3ccc(Cl)cc3Cl)c2c1`, the growth in experiment [1] is 55.9%; in [2] it was 59.7%; in [3] it was 140%; in [4], 85.2%; in [5], 77%; in experiment [6], 73%. The growth in [7] was 82.2%; in [8], 92.7%; in [9], 97.2%; in experiment [10], 106%; in [11], 92.7%; in experiment [12], 79.4%. Further, the growth in experiment [13] is 91.3%; in [14], 86.4%; in experiment [15], 81.4%; in experiment [16] it was 59.3%; in experiment [17], 78.3%; in experiment [18], 90%. The growth in [19] was 109%.
